Laboratory results: PubChem BioAssay
For part of these data: Results with a measured potency or affinity are listed apart. The source made the active and inactive calls.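 How the source made its calls, unless noted: active means primary screen hit whose fluorescence ratio, in both repeats, exceeds the weak agonist control mean by 3 SD; inactive means the rest.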

Assays:
[1] = tested on: TRPC4 beta (transient receptor potential cation channel C4), mouse; experiment: activators of mouse TRPC4 channel, confirmation, cell-based, Fluo4 calcium, HEK293 TRPC4beta/mu-opioid, duplicates, 10 µM (AID 2426;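 active means fluorescence ratio normalized to control raised more than 50% in primary screen plus both repeat runs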); conditions: Fluo4 calcium fluorescence, at 10 µM; active compounds read high
[2] = tested on: transient receptor potential cation channel C4 beta (TRPC4), mouse; experiment: activators of mouse TRPC4 channel, confirmation, cell-based, second round, Fluo4, HEK293 TRPC4beta/mu-opioid, 1 µM (AID 2461;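 active means primary screen active and over 50% activation in each of two duplicate runs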); conditions: Fluo4 calcium fluorescence, at 1 µM; active compounds read high
[3] = tested on: TRPC4 (transient receptor potential cation channel C4 beta), mouse; experiment: positive allosteric modulators of mouse TRPC4, confirmation, cell-based, second round, Fluo-4, HEK293 TRPC4beta/mu-opioid, 1 µM (AID 2554); conditions: DAMGO EC20, Fluo-4 calcium flux, at 1 µM; active compounds read high
[4] = tested on: TRPC4 beta (transient receptor potential cation channel C4), mouse; experiment: positive allosteric modulators of mouse TRPC4, confirmation, cell-based, Fluo-4, HEK293 TRPC4beta/mu-opioid (AID 2555;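 active means primary screen hit whose calcium fluorescence ratio, in both repeats, exceeds the weak agonist control mean by 3 SD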); conditions: DAMGO EC20, Fluo-4 calcium flux, at 10 µM; active compounds read high
[5] = molecular target: Short transient receptor potential channel 4 (Mus musculus) (UniProt Q9QUQ5); experiment: inhibitors of mouse TRPC4 channel, confirmation, cell-based, Fluo4, HEK293 TRPC4beta/mu-opioid (AID 2636;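 active means calcium signal cut by more than 3 SD below the full-agonist control yet still positive, in both repeats and the earlier primary screen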); conditions: DAMGO, Fluo4 calcium flux, at 10 µM; active compounds read high
Short transient receptor potential channel 4 (Mus musculus), sequence (Q9QUQ5 whole entry, looked up): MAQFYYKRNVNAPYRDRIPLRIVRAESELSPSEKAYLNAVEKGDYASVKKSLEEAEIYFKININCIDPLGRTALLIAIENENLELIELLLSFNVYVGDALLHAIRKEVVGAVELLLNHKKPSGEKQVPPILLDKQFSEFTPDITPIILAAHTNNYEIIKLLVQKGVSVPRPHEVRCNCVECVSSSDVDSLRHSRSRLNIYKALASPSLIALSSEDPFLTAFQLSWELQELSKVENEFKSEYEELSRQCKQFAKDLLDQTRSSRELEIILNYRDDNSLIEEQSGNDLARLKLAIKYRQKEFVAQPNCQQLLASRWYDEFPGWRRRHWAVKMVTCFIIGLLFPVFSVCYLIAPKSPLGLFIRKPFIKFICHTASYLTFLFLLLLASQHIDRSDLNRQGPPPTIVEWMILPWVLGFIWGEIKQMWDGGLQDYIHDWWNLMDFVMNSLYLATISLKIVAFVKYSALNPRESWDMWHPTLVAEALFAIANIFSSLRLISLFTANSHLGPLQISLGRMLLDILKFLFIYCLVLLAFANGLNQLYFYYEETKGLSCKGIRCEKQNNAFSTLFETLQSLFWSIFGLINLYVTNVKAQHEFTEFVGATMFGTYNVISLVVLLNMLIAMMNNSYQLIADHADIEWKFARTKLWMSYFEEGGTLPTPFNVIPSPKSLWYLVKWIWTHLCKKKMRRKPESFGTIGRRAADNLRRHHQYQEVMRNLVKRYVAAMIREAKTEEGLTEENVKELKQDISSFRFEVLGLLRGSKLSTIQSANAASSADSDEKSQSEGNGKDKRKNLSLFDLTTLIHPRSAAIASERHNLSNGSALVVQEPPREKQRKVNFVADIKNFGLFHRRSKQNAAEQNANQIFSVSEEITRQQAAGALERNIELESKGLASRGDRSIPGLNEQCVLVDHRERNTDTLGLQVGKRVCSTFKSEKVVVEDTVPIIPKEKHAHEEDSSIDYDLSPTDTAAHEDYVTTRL

[6] = molecular target: Short transient receptor potential channel 4 (Mus musculus) (UniProt Q9QUQ5); experiment: inhibitors of mouse TRPC4 channel, confirmation, cell-based, second round, Fluo4, HEK293 TRPC4beta/mu-opioid, 1 µM (AID 2637;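 active means calcium signal ratio cut to more than 3 SD under the fully stimulated control mean yet still positive, in both repeats and the primary screen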); conditions: Fluo4 calcium flux, DAMGO, at 1 µM; active compounds read high
[7] = molecular target: Short transient receptor potential channel 4 (Mus musculus) (UniProt Q9QUQ5); experiment: mouse TRPC4 channel activators, dose response, cell-based, HEK293 TRPC4/mu-opioid, Fluo-4 calcium (AID 434937;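 active means primary screen activator hit with a dose response curve and TRPC4 channel activation at any tested dose; inactive means no activation, no dose response, or not a primary hit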)
[8] = molecular target: Short transient receptor potential channel 4 (Mus musculus) (UniProt Q9QUQ5); experiment: TRPC4 positive allosteric modulators, dose response, cell-based, HEK293 TRPC4/mu-opioid, Fluo-4 calcium, EC20 DAMGO (AID 434941;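 active means earlier screen potentiator hit that boosts the TRPC4 ion channel at some dose, with a dose response; inactive means no potentiation, no dose response, or not a prior hit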;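 further: calcium entry triggered by an EC20 dose of DAMGO at the co-expressed mu-opioid receptor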)
[9] = molecular target: Short transient receptor potential channel 4 (Mus musculus) (UniProt Q9QUQ5); experiment: mouse TRPC4 channel inhibitors, dose response, cell-based, HEK293 TRPC4/mu-opioid, Fluo-4 calcium (AID 434942;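 active means primary screen inhibitor hit that blocks the TRPC4 channel at some tested dose, yielding a dose curve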)
[10] = molecular target: Short transient receptor potential channel 6 (Mus musculus) (UniProt Q61143); experiment: inhibition of mouse TRPC6 channel, confirmation, selectivity assay for TRPC4 inhibitor project, cell-based, HEK293, membrane potential dye, duplicate (AID 434948;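 active means active in primary screen and both duplicates, each dropping signal beyond three positive-control SD with fluorescence still positive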); conditions: HEK293 TRPC6, membrane potential dye fluorescence, at 10 µM, stimulated with maximal-effect acetylcholine; active compounds read high
Short transient receptor potential channel 6 (Mus musculus), sequence (Q61143 whole entry, looked up): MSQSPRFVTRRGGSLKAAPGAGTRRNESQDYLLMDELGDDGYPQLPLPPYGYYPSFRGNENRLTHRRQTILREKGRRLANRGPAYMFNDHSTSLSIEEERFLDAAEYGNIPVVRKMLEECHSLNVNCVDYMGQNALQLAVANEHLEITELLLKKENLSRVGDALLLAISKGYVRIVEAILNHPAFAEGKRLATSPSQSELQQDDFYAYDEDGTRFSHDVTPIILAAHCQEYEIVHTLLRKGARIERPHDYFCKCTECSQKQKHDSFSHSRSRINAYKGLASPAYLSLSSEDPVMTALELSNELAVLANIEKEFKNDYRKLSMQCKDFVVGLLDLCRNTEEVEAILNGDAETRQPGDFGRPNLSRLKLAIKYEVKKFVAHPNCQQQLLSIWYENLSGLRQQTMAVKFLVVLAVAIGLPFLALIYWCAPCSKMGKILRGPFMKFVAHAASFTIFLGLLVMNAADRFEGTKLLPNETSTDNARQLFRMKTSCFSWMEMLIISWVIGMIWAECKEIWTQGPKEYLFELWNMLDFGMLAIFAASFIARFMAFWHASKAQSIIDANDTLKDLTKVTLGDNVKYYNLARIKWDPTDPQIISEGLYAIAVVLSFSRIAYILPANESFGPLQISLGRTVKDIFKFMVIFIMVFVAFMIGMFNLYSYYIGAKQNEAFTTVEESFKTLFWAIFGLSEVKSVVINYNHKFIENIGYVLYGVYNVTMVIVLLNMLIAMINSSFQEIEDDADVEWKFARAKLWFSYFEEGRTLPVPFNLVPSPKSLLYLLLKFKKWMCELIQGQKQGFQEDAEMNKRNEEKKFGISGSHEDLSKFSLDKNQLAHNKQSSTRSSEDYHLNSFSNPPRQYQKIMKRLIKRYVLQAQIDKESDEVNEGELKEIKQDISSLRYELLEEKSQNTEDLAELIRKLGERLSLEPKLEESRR

[11] = molecular target: Short transient receptor potential channel 6 (Mus musculus) (UniProt Q61143); experiment: activation of mouse TRPC6 channel, confirmation, selectivity assay for TRPC4 activator project, cell-based, HEK293, membrane potential dye, duplicate (AID 434950;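 active means membrane potential signal rise above negative control mean plus 3 SD in both duplicates, also active in the earlier TRPC4 screen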); conditions: HEK293 TRPC6, membrane potential fluorescence, at 10 µM; active compounds read high
[12] = molecular target: Short transient receptor potential channel 6 (Mus musculus) (UniProt Q61143); experiment: TRPC6 potentiation by TRPC4 potentiator hits, confirmation, selectivity assay for TRPC4 potentiator project, HEK293 cells, membrane potential dye, duplicate (AID 434952;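 active means compound raising the membrane signal above positive-control mean plus 3 SD in both repeats, and a primary screen hit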); conditions: HEK293 TRPC6, membrane potential dye fluorescence, at 10 µM, maximal acetylcholine added after compound; active compounds read high
[13] = molecular target: Short transient receptor potential channel 4 (Mus musculus) (UniProt Q9QUQ5); experiment: calcium flux activators in TRPC4/5HT1a cells, counter-screen for TRPC4 activator project, cell-based, second counter screen, HEK293 TRPC4/5HT1a, Fluo-4 (AID 434977;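 active means calcium signal rise above buffer-control mean plus 5 SD in both duplicates, and also a hit in the primary screen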); conditions: Fluo-4 calcium flux, at 10 µM; active compounds read high
[14] = calcium flux inhibitors in TRPC4/5HT1a cells, confirmation, counter-screen for TRPC4 inhibitor project, cell-based, second counter screen, HEK293 TRPC4/5HT1a, Fluo-4 (AID 434978;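 active means primary screen active whose calcium signal fell more than 3 SD beyond the full-serotonin control mean in both duplicate plates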;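 further: serotonin given first at submaximal then at maximal dose after compound preincubation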); conditions: Fluo-4 calcium flux, at 10 µM, serotonin added to trigger calcium flux; active compounds read high
[15] = tested on: TRPC4 (mouse), co-expressed with 5HT1a in HEK293; experiment: calcium flux potentiators in TRPC4/5HT1a cells, confirmation, counter-screen for TRPC4 potentiator project, cell-based, second counter screen, HEK293 TRPC4/5HT1a, Fluo-4 (AID 434979;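 active means signal rise over 3 SD above mean of control wells given weak agonist, in both repeats and first screen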); conditions: Fluo-4 calcium flux, at 10 µM, serotonin added at its EC20 dose; active compounds read high
[16] = calcium flux activation in mu-opioid HEK293 cells, confirmation, counter-screen for TRPC4 activator project, cell-based, HEK293 mu-opioid receptor line (AID 449723;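 active means hit in primary screen, with calcium signal over 5 SD above buffer well mean in both duplicates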;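 further: counter screen cells carry the mu-opioid receptor alone and lack TRPC4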); conditions: Fluo-4 calcium fluorescence, at 10 µM; active compounds read high
[17] = calcium flux enhancement in mu-opioid HEK293 cells, confirmation, counter-screen for TRPC4 allosteric potentiator project, cell-based, HEK293 mu-opioid receptor line (AID 449724;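 active means calcium signal rise more than 3 SD above the low-dose agonist control mean, in both duplicate plates and the primary screen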); conditions: Fluo-4 calcium flux, at 10 µM, compound added before EC20 DAMGO stimulus; active compounds read high

Measured: potentiation

CCN1CCN(c2ccc(S(=O)(=O)N3CCCCC3)cc2NC(=O)c2cccc(C(F)(F)F)c2)CC1
active: [4] 21% | [15] 21.1%
inactive: [1] | [2] | [3] | [5] | [6] | [7] | [8] | [9] | [10] | [11] | [12] | [13] | [14] | [16] | [17]

CC(Sc1nc2sc3c(c2c(=O)n1-c1ccccc1)CCCC3)C(=O)O (stereo not given)
inactive: [1] | [2] | [3] | [5] | [6] | [7] | [8] | [9] | [10] | [11] | [12] | [13] | [14] | [16] | [17]
active: [4] 12% | [15] 22.2%

CNc1oc(-c2ccccc2Cl)nc1P(=O)(c1ccccc1)c1ccccc1
inactive: [1] | [2] | [3] | [4] | [5] | [6] | [7] | [8] | [9] | [10] | [11] | [12] | [13] | [14] | [15] | [16] | [17]

CCN(CCCNC(=O)CCCOc1cc(=O)n(C)c2ccccc12)Cc1ccccc1
active: [15] 16.1%
inactive: [1] | [2] | [3] | [4] | [5] | [6] | [7] | [8] | [9] | [10] | [11] | [12] | [13] | [14] | [16] | [17]

CCn1c2ccc(F)cc2c2nnc(NN)nc21
inactive: [1] | [2] | [5] | [6] | [7] | [8] | [9] | [10] | [11] | [12] | [13] | [14] | [15] | [16] | [17]
active: [3] 27% | [4] 73%

Cc1ccc(S(=O)(=O)N2CCN(c3cc4c(cc3[N+](=O)[O-])n(C)c(=O)n4C)CC2)cc1
inactive: [1] | [2] | [3] | [4] | [5] | [6] | [7] | [8] | [9] | [10] | [11] | [12] | [13] | [14] | [16] | [17]
active: [15] 10.6%

CC(C)CCNC(=O)CCC(=O)NNc1nc2ccccc2c2nc(-c3ccccc3)nn12
inactive: [1] | [2] | [3] | [4] | [5] | [6] | [7] | [8] | [9] | [10] | [11] | [12] | [13] | [14] | [16] | [17]
active: [15] 70.8%

CCOc1ccc(Nc2nc(Cc3nnc(SCC(=O)c4ccc(C)cc4)o3)cs2)cc1
active: [15] 8.2%
inactive: [1] | [2] | [3] | [4] | [5] | [6] | [7] | [8] | [9] | [10] | [11] | [12] | [13] | [14] | [16] | [17]

CC(=O)c1nn(-c2cccc(Br)c2)cc1C(=O)c1cccc2ccccc12
inactive: [1] | [2] | [3] | [4] | [5] | [6] | [7] | [8] | [9] | [10] | [11] | [12] | [13] | [14] | [15] | [16] | [17]

Cc1ccc(NC(=O)c2cccs2)cc1
inactive: [1] | [2] | [3] | [4] | [5] | [6] | [7] | [8] | [9] | [10] | [11] | [12] | [13] | [14] | [15] | [16] | [17]

CC(=O)N1N=C(c2ccc(Br)cc2)OC1(C)CC(=O)Nc1ccccc1 (stereo not given)
active: [15] 13.4%
inactive: [1] | [2] | [3] | [4] | [5] | [6] | [7] | [8] | [9] | [10] | [11] | [12] | [13] | [14] | [16] | [17]

CCOc1ccccc1NC(=O)CN(c1ccc(OC)cc1)S(=O)(=O)c1c(C)[nH]c(=O)[nH]c1=O
inactive: [1] | [2] | [3] | [4] | [5] | [6] | [7] | [8] | [9] | [10] | [11] | [12] | [13] | [14] | [16] | [17]
active: [15] 16.4%

CC(C)C(=O)N1CCN(c2nc(-c3ccccc3)c3c(c2C#N)CCCC3)CC1
inactive: [1] | [2] | [3] | [5] | [6] | [7] | [8] | [9] | [10] | [11] | [12] | [13] | [14] | [16] | [17]
active: [4] 26% | [15] 29.4%

OCCNCc1cc(Br)ccc1OCc1ccccc1
inactive: [1] | [2] | [3] | [4] | [5] | [6] | [7] | [8] | [9] | [10] | [11] | [12] | [13] | [14] | [15] | [16] | [17]

O=[N+]([O-])c1cc([N+](=O)[O-])c2oc(-c3ccccc3)c(Br)c2c1O
inactive: [1] | [2] | [3] | [4] | [5] | [6] | [7] | [8] | [9] | [10] | [11] | [12] | [13] | [14] | [15] | [16] | [17]
